Experimental data published in PubChem BioAssay.
Inconclusive results are not listed. The source made the active and inactive calls.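 Rule for the calls, unless noted: active = normalized viability below 100% at a tested concentration; inactive = the rest.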

Legend:
[1] = viability loss in pontine glioma line – cell-based, SU-DIPG-XVII, MIPE5.0, CellTiter-Glo, qHTS, dose response (AID 1347060; cut-off not given, nearly all actives have AC50 up to about 26 µM;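 for AC50: cells exposed to compound for 48 hours before viability readout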); settings: CellTiter-Glo ATP luminescence
[2] = growth inhibition of DIPG cells – cell-based, MIPE4.0 library, CellTiter-Glo luminescence, qHTS (AID 1347066; cut-off not given, nearly all actives have AC50 up to about 30 µM;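 note: cells exposed to compound for 48 hours before readout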); settings: SU-DIPG-VI viability, CellTiter-Glo ATP luminescence
[3] = viability loss in pontine glioma line – cell-based, SU-DIPG-XXV, MIPE5.0, CellTiter-Glo, qHTS, dose response (AID 1347065; cut-off not given, nearly all actives have AC50 up to about 26 µM;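 note: cells exposed to compound for 48 hours before ATP readout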); settings: CellTiter-Glo ATP luminescence
[4] = growth inhibition of DIPG cells – cell-based, MIPE5.0 library, qHTS (AID 1347068; cut-off not given, nearly all actives have IC50 up to about 30 µM;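 for IC50: cells exposed to compound for 48 hours before viability readout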); settings: SU-DIPG-XXV viability
[5] = viability loss with induced miR-34 in A549 – imaging, A549 dox-inducible miR-34, nuclei and caspase counts, primary screen (AID 1347080;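 active = compounds whose cell count with miR-34 switched on is under 0.7 times the count with it off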); settings: A549 miR-34 inducible, Hoechst nuclei count, 48 h
[6] = galactose survival enhancers in mitochondrial complex I cybrids – cell-based, galactose medium, ATP luminescence, primary screen (AID 1645843;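 active = z-score of at least 1.8 in each of two replicates, scored against plate mean and spread of sample wells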;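 note: positive z means more ATP and so rescue of galactose-driven cybrid death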); settings: complex I mutant cybrid cells, 72 h, stronger effect = higher value
[7] = JHH-DIPG-1 glioma cell viability, MIPE5.0 library, CellTiter-Glo luminescence, qHTS (AID 1347067; cut-off not given, nearly all actives have AC50 up to about 26 µM;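 note: cells exposed to compound for 48 hours before readout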); settings: JHH-DIPG-1 glioma viability, CellTiter-Glo ATP luminescence
[8] = MELAS cybrid and Rieske KO viability enhancers – cell-based, MELAS cybrids, Rieske KO mouse fibroblasts, CellTiter-Glo, primary screen (AID 1508586;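 active = mean z-score across replicates of 1.96 or higher in either the MELAS or the Rieske mutant cell line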;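 note: z relative to plate mean and SD of compound and empty wells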); settings: low glucose
[9] = drug combination growth inhibition, ovarian cancer – cell-based, oncology-focused library, rucaparib conditional, profiling panel (AID 1508598); settings: patient-derived ovarian cancer cells, CellTiter-Glo viability, 144 h, stronger effect = lower value
[10] = stronger effect = lower value, cell number ratio, induced over uninduced
[11] = measured here: relative caspase fold change +Dox/-Dox
[12] = measured here: total cells with miR-34 induction, stronger effect = lower value
[13] = measured here: total cells without miR-34 induction
[14] = MELAS cybrid survival, CellTiter-Glo 48 h, stronger effect = higher value
[15] = Rieske KO mouse fibroblast survival, CellTiter-Glo 72 h

CO[C@@H]1[C@H](N(C)C(=O)c2ccccc2)C[C@H]2O[C@]1(C)n1c3ccccc3c3c4c(c5c6ccccc6n2c5c31)C(=O)NC4
active: AC50 [1] 1.66 µM
inactive: outcome [2]

Cc1c(O)cccc1C(=O)NC(CSc1ccccc1)C(O)CN1CC2CCCCC2CC1C(=O)NC(C)(C)C (stereo not drawn)
inactive: fold change [5, 10] 1.31 | z-score [6] -1.88
active: AC50 [1] 20.9 µM | AC50 [3] 20.9 µM | IC50 [4] 18.6 µM
0.935: fold change [5, 11]
1680: cell count [5, 13]
2190: cell count [5, 12]

Cc1cnc(-c2ccccc2C(C)C)nc1NCc1ccc(-n2ccnn2)cc1
0.465: fold change [5, 11]
8340: cell count [5, 13]
7550: cell count [5, 12]
active: viability ([9]; at 0.00122 µM, OCI-P5x cells, with rucaparib 20 µM, 100% = cells with rucaparib alone) 95.9% | viability ([9]; at 0.00488 µM, OCI-P5x cells, with rucaparib 20 µM, 100% = cells with rucaparib alone) 98.5% | viability ([9]; at 0.0195 µM, OCI-P5x cells, without rucaparib) 97.4% | viability ([9]; at 0.0781 µM, OCI-P5x cells, without rucaparib) 97.6% | viability ([9]; at 0.313 µM, OCI-P5x cells, with rucaparib 20 µM, 100% = cells with rucaparib alone) 96.4% | viability ([9]; at 1.25 µM, OCI-P5x cells, without rucaparib) 96.9% | viability ([9]; at 5 µM, OCI-P5x cells, with rucaparib 20 µM, 100% = cells with rucaparib alone) 94.5% | viability ([9]; at 5 µM, OCI-P5x cells, without rucaparib) 97.8%
0.422: z-score [8, 15]
inactive: outcome [1] | outcome [3] | outcome [7] | outcome [4] | fold change [5, 10] 0.905 | z-score [8, 14] -0.372 | viability ([9]; at 0.000305 µM, OCI-C5x cells, with rucaparib 10 µM, 100% = cells with rucaparib alone) 118% | viability ([9]; at 0.000305 µM, OCI-C5x cells, without rucaparib) 116% | viability ([9]; at 0.000305 µM, OCI-P5x cells, with rucaparib 20 µM, 100% = cells with rucaparib alone) 101% | viability ([9]; at 0.000305 µM, OCI-P5x cells, without rucaparib) 100% | viability ([9]; at 0.00122 µM, OCI-C5x cells, with rucaparib 10 µM, 100% = cells with rucaparib alone) 132% | viability ([9]; at 0.00122 µM, OCI-C5x cells, without rucaparib) 118% | viability ([9]; at 0.00122 µM, OCI-P5x cells, without rucaparib) 102% | viability ([9]; at 0.00488 µM, OCI-C5x cells, with rucaparib 10 µM, 100% = cells with rucaparib alone) 132% | viability ([9]; at 0.00488 µM, OCI-C5x cells, without rucaparib) 120% | viability ([9]; at 0.00488 µM, OCI-P5x cells, without rucaparib) 102% | viability ([9]; at 0.0195 µM, OCI-C5x cells, with rucaparib 10 µM, 100% = cells with rucaparib alone) 123% | viability ([9]; at 0.0195 µM, OCI-C5x cells, without rucaparib) 110% | viability ([9]; at 0.0195 µM, OCI-P5x cells, with rucaparib 20 µM, 100% = cells with rucaparib alone) 103% | viability ([9]; at 0.0781 µM, OCI-C5x cells, with rucaparib 10 µM, 100% = cells with rucaparib alone) 123% | viability ([9]; at 0.0781 µM, OCI-C5x cells, without rucaparib) 118% | viability ([9]; at 0.0781 µM, OCI-P5x cells, with rucaparib 20 µM, 100% = cells with rucaparib alone) 100% | viability ([9]; at 0.313 µM, OCI-C5x cells, with rucaparib 10 µM, 100% = cells with rucaparib alone) 126% | viability ([9]; at 0.313 µM, OCI-C5x cells, without rucaparib) 126% | viability ([9]; at 0.313 µM, OCI-P5x cells, without rucaparib) 101% | viability ([9]; at 1.25 µM, OCI-C5x cells, with rucaparib 10 µM, 100% = cells with rucaparib alone) 127% | viability ([9]; at 1.25 µM, OCI-C5x cells, without rucaparib) 119% | viability ([9]; at 1.25 µM, OCI-P5x cells, with rucaparib 20 µM, 100% = cells with rucaparib alone) 104% | viability ([9]; at 5 µM, OCI-C5x cells, with rucaparib 10 µM, 100% = cells with rucaparib alone) 129% | viability ([9]; at 5 µM, OCI-C5x cells, without rucaparib) 130%

Cc1cc(OCc2nnc(SC3CCCC3)n2-c2cccnc2)ccc1-c1ccc(S(C)(=O)=O)cc1
1100: cell count [5, 12]
1250: cell count [5, 13]
0.499: fold change [5, 11]
-0.0239: z-score [8, 15]
inactive: outcome [4] | fold change [5, 10] 0.88 | z-score [8, 14] 0.698
active: AC50 [1] 8.33 µM | AC50 [3] 8.33 µM | AC50 [7] 2.09 µM

CN(C)c1ccc(Nc2nc(N)n(C(=O)c3c(F)cccc3F)n2)cc1
active: AC50 [1] 8.33 µM | AC50 [3] 5.25 µM | IC50 [4] 14.8 µM

COC(=O)[C@H]1[C@@H](O)[C@@]2(O)c3c(OC)cc(O[C@@H]4O[C@@H]([C@@H](O)CO)CO[C@H]4OC)cc3O[C@@]2(c2ccc(OC)cc2)[C@@H]1c1ccccc1
inactive: outcome [4]
active: AC50 [1] 8.33 µM | AC50 [3] 5.25 µM
